Rows were chosen to be rich in hits. Some 17% of all compounds tested hit in one or more screens of this group.
ATXN2 expr inh = ATXN2 expression inhibition; HEK-293 ATXN2-luciferase reporter, luminescence, 24 h; Potency, µM (titrated, usually from 57 µM), inactives show at the top dose activity change, negative = inhibition, most hits filed as inhibitors; hit rate 0.72% among 360,000; AID 1745845; also: % is scaled to controls: 0 for no effect and ±100 for the full control effect; nearly all actives have a fitted effect of over 55% in size
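ATXN2-luciferase reporter cells (luciferase flanked by upstream and downstream ATXN2 gene portions) were treated 24 h at 37 °C with compounds at up to 57 uM. SteadyGlo luminescence gave expression; GF-AFC fluorescence gave viability.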
DT40 TDP1 no CPT = qHTS for Inhibitors of human tyrosyl-DNA phosphodiesterase 1 (TDP1): qHTS in cells in absence of CPT; DT40 Tdp1-/- hTDP1 cells, no CPT, ATP luminescence, 48 h; Potency, µM (highest dose often 46.2 µM), for the others: top-dose activity change, negative = growth inhibition, hits mostly inhibitors; hit rate 15% among 420,000; also: % is scaled to controls: 0 for no effect and ±100 for the full control effect; nearly all actives have a fitted effect of over 55% in size
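Growth kinetics read by CellTiter-Glo luminescence after ≥48 hr at 37 °C. Cells: DT40 Tdp1-/- stably carrying human TDP1, 400 per well, compound exposure in the absence of CPT (DMSO vehicle).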
S2 tox = cell viability loss in ATXN counter-screen; hit rate 0.49% among 400,000; S2 cells (HEK-293 line with an ATXN2-luciferase reporter) viability, CellTiter-Fluor protease fluorescence, 24 h; Potency, µM (titrated, usually from 56.7 µM), most hits filed as cytotoxic; AID 651635; also: nearly all actives have a fitted effect of over 40% in size
HepG2 tox = HepG2 cytotoxicity, counter-screen for TGF-b inhibitors; HepG2 CAGA-GFP viability, ATP luminescence, 18 h; hit rate 0.76% among 410,000; Potency, µM (doses to about 46.1 µM), for inactives: at the top dose activity change, negative = cytotoxicity, actives largely listed as cytotoxic
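CellTiter-Glo luminescence gave cytotoxicity after 18 hours at 37 degrees C. The cells were HepG2 CAGA-GFP in 1% FBS DMEM, stimulated with 500 pg/mL TGF-beta after compound addition. %Activity was normalised to no-cell wells (complete cell-killing) and DMSO (no toxicity), and curves were fitted and classified.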
TGFb inhibitor = TGF-b pathway inhibition; HepG2 CAGA-GFP TGF-b/SMAD3 reporter, GFP fluorescence, 18 h; TGF-beta stimulated, 500 pg/mL final; Potency, µM (series often up to 46.1 µM), for the others: at the highest dose activity, negative = inhibition, actives largely listed as inhibitors; hit rate 1.2% among 410,000; AID 588855; also: % is scaled to controls: 0 for no effect and ±100 for the full control effect; nearly all actives have a fitted effect of over 65% in size
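HEPG2 CAGA-GFP, 1000 cells/well; 2 h settle, 37 C; cpd via pin tool; TGF-b 500 pg/mL final; 18 h, 37 C; GFP imaging ex488/em500-530; %Activity normalised to -TGF-b and +DMSO controls; CRC fit, curve class.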
DT40 TDP1 CPT = growth inhibition of DT40 Tdp1-/-;hTDP1 cells with camptothecin (screen for TDP1 inhibitors); chicken DT40 Tdp1-/-;hTDP1 cells + 20 nM CPT, ATP luminescence, 48 h; Potency, µM (series often up to 46.2 µM), inactives show at the highest dose activity change, negative = growth inhibition, actives largely listed as inhibitors; hit rate 12% among 420,000; also: % is scaled to controls: 0 for no effect and ±100 for the full control effect; nearly all actives have a fitted effect of over 55% in size
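Chicken DT40 Tdp1-/- cells complemented with human TDP1, 400 cells/well, exposed to compounds plus 20 nM camptothecin for at least 48 h at 37 C; viability read as ATP content by CellTiter-Glo luminescence.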
The depositor's hits bear a star; i = inactive; ? = inconclusive; · = not tested or not shown; [ ] = dose if it differs, or a comment. Calls follow the shape of the dose curve; as a rule, active = well fitted curve in the direction sought with a large enough effect; inconclusive = small, poorly fitted or top-dose-only effect, or another doubt; inactive = no such curve, though single readings can be large; an effect the other way counts as inactive or inconclusive. Potency is read from the fitted curve at half-maximal effect.

SMILES | ATXN2 expr inh | DT40 TDP1 no CPT | S2 tox | HepG2 tox | TGFb inhibitor | DT40 TDP1 CPT
Cc1cccc(NC(=O)c2ccc(NS(=O)(=O)c3cccc4cccnc34)cc2)c1 | -14%[11.3 µM] | -27% | i | -19% | -4% | -6%
COc1ccc(C)cc1NC(=O)C1COc2ccccc2C1 (stereo not given) | 3% | ? | i | -12% | -14% | ?
Cc1ccc2nc(-c3ccncc3)c(Nc3ccccc3C)n2c1 | 123% | ? | ? | -3% | -30% | ?
Cc1ccccc1C(=O)N1CCC2CC1c1cc(Cl)ccc12 (stereo not given) | -16% | ? | i | -23% | -24% | -24%
Cc1cccc(CNC(=O)CN2CC(C)Sc3ccccc32)c1 (stereo not given) | 6% | · | i | -33% | -4% | ·
CN(C)CCN1C(=O)c2cccc3cc(N)cc(c23)C1=O | 5.4µM* | · | · | · | · | ·
Cc1ccc(NC(=O)C(Cc2ccccc2)N2C(=O)C3C4CCC(C4)C3C2=O)cc1Cl (stereo not given) | -26% | ? | i | -16% | -23% | ?
CCN(CC)CCN(C(=O)c1ccc2c(c1)CCCC2)c1nc2ccc(C)cc2s1 | -11% | 23µM* | i | -36% | -27% | ?
Cc1ccc(NC(=O)C2CCCN(C(=O)c3ccc(Cl)cc3)C2)c(C)c1 (stereo not given) | 2% | -10% | i | 2% | -6% | 0%
COc1ccc(N2CCN(C(c3cccs3)C(C)NC(=O)C(=O)N3CCCC3)CC2)cc1 (stereo not given) | -16% | ? | i | 1% | 0% | 16µM*
O=C(CSc1nc2[nH]c(=O)cc(O)c2s1)Nc1nncs1 | -3% | -15% | i | -5% | 0% | -21%
CC1CCN(c2ccc(-c3cccs3)nn2)CC1 | · | 10µM* | i | -23% | -25% | ?
CCN(CC)C(=O)c1ccc(COc2ccccc2Cl)o1 | -2% | 16µM* | i | -13% | -22% | -20%
CCOc1ccc2nc(N3CCCC(C(=O)NCCCN4CC(C)CC(C)C4)C3)sc2c1 (stereo not given) | -27% | 18µM* | ? | -95% | ? | 18µM*
c1nc(SSc2ncnc3nc[nH]c23)c2[nH]cnc2n1 | -6% | 7.3µM* | i | -65% | 0% | 5.8µM*
Cc1ccc(NC(=O)Cn2c(=O)oc3cc(S(=O)(=O)NCc4ccccc4)ccc32)cc1 | -10% | ? | ? | -29% | ? | ?
CC(C)CC(C(=O)NCC1CCN(Cc2ccc(F)cc2)CC1)N1Cc2ccccc2C1=O (stereo not given) | · | 21µM* | · | -24% | 5% | 23µM*
COc1ccc(CNC(=O)Cn2ncc3c(=O)oc4ccccc4c32)c(OC)c1 | -7% | -23% | i | -3% | -10% | -26%
CCOc1cc(N2CCOCC2)c(OCC)cc1NC(=O)CCS(=O)(=O)c1ccc(Cl)cc1 | -11% | 1.8µM* | i | -11% | -6% | 4.1µM*
Cn1ccc2c(/C=C/c3ccc(F)cc3)cc3c(c21)C1CCC3O1 (stereo not given) | -28% | 12µM* | i | -28% | ? | 26µM*
Cc1cccc(C)c1NC(=O)C(c1ccnc2ccccc12)N1CCN(CCN(C)C)CC1 (stereo not given) | · | 5.2µM* | · | · | · | 4.6µM*
COC(=O)Cc1ccc(OC2(C)CCN(Cc3ccc(-c4ccccn4)cc3)C2)cc1 (stereo not given) | -5% | ? | i | -21% | -10% | ?
CC(C)(C)c1cc(CN(CCO)CCO)c(O)c(C(C)(C)C)c1 | 2% | -21% | i | -30% | ? | ?
NNC(=S)NC1CCCCC1 | -17% | 5.8µM* | ? | 1% | -2% | 6.5µM*
Cc1ccc(C23CC4CC(CC(C(=O)NC(C)C(N)=O)(C4)C2)C3)cc1 (stereo not given) | · | -30% | i | 8% | -1% | -19%
SMILES | ATXN2 expr inh | DT40 TDP1 no CPT | S2 tox | HepG2 tox | TGFb inhibitor | DT40 TDP1 CPT
O=c1c2ccccc2oc2ccc(-c3ccoc3)cc12 | · | ? | · | -16% | ? | -107%
CCOc1ccc(CNC(=O)CCCn2c(=O)c3cccn3c3ccccc32)cc1 | · | ? | · | -13% | 0% | ?
CCS(=O)(=O)N1CCc2cc(C(=O)Nc3cc(C(F)(F)F)ccc3Cl)ccc21 | -10% | ? | i | -23% | 8% | ?
Cc1ccc2occ(C(c3nnnn3C3CCCC3)N3CCN(C(=O)c4ccco4)CC3)c(=O)c2c1 (stereo not given) | -13% | ? | i | -6% | 6% | 16µM*
Cc1csc2ncnc(NCCc3ccccn3)c12 | -12% | 3.7µM* | i | 1% | -6% | 6.5µM*
Clc1ccc2c(c1)C(N1CCNCC1)Cc1ccccc1S2 (stereo not given) | ? | 23µM* | 32µM* | 14µM* | ? | ?
COc1cccc(S(=O)(=O)Nc2ccc(C(O)(C(F)(F)F)C(F)(F)F)cc2)c1 | ? | 16µM* | ? | -37% | ? | 16µM*
COc1ccc(CCNC(=O)CN(CCc2ccccc2)S(C)(=O)=O)cc1 | -8%[11.3 µM] | -7% | i | 12% | -6% | 4%
CCOc1c(CNCCNC(=O)c2nonc2N)cccc1OC | -10% | -25% | i | 5% | 0% | ?
CC(=O)Nc1cccc(-c2csc(Nc3ccccn3)n2)c1 | 71% | ? | i | -36% | ? | ?
O=C(Nc1ccc(N2CCN(C(=O)c3ccccc3)CC2)c(Cl)c1)c1ccc(Br)o1 | ? | 21µM* | ? | -34% | -4% | 23µM*
COc1ccc(C2CC(c3cccs3)=NN2C(=O)CSc2nc(=O)n3ccc(C)cc3n2)cc1 (stereo not given) | 22% | 5.8µM* | i | -24% | 0% | ?
CCn1cc(C(=O)N2CCN(c3cccc(C(F)(F)F)c3)CC2)c2cc(OC)c(OC)cc2c1=O | ? | 23µM* | i | -27% | ? | 18µM*
Cc1cccc(NC(=S)N2CCC(NC(=O)c3ccco3)CC2)c1 | -11% | -27% | i | 5% | 2% | 8%
COC(=O)c1ccc(NC(=O)CSc2nn3c(=O)c(C)nnc3s2)cc1 | 2% | -29% | i | -7% | -15% | -16%
CCCn1cc(S(=O)(=O)c2ccccc2)c(=O)c2cc(F)c(N3CCN(C)CC3)cc21 | 0% | 10% | ? | -2% | -5% | -5%

Source: PubChem BioAssay
